The subject of one assay is T1, ERK5.
T1 construct: gene MAPK7

A further assay concerns T2, FAK.
T2 construct: gene PTK2
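Also: kd values determined as follow-up on hits from a single-replicate KINOMEscan panel screen.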

For orientation: Kd means a measure of binding affinity in units of concentration. Read a low Kd as tighter binding. For the compound `Cc1ccc(Oc2ccc(Nc3ncnc4cc[nH]c34)cc2C)cn1`, the Kd was 6.5 nM in the assay on ERBB2 and above 10000 nM in the assay with FLT1.

As to `O=C(Nc1n[nH]c2nc(-c3ccccc3)c(Br)cc12)C1CC1` [SB-708998], in the assay with ERK5, the Kd is above 10 µM.

Turning to `CCc1nc(-c2cccc(C)c2)c(-c2ccncc2)s1`, the Kd in the assay with FAK was above 10 µM.

On to `O=C(NCc1cccs1)c1cc(C(=O)c2c(Cl)cccc2Cl)c[nH]1` [GW823670], for which the dissociation constant Kd in the assay on FAK is above 10 µM.

On to `COc1cc(OC)cc(-c2cc3cnc(N)nc3nc2NC(=O)NC(C)(C)C)c1`, for which the Kd was 66 nM in the assay on FGFR1, 310 nM in the assay on FGFR2 and 110 nM in the assay on FGFR3.

The compound `FC(F)(F)c1ccc(-c2ncn(CCCN3CCOCC3)c2-c2ccncc2)cc1` [SB-217780] registered a Kd in the assay with FGFR1 above 10000 nM.

In the assay with FGFR4, `Nc1ncnc2c1ncn2-c1cccc(F)c1` [SKF-97560] displayed a Kd above 10 µM.

Consider `COc1ccc(Nc2nccc(N3CCC(NS(=O)(=O)c4ccc(NC(C)=O)cc4)C3)n2)cc1` (centres unmarked) [GSK1379729], for which the Kd with FGFR4 is above 10 µM.

Turning to `COc1cc2nccc(Nc3ccc(OCc4ccc(NC(C)=O)cc4)cc3)c2cc1OC.Cl` [GW440135], the Kd in the assay with FLT1 stood at 680 nM.

`COc1ccc(-n2cnc3c(N)ncnc32)cc1` [SKF-97236] displayed a Kd with FLT3 of 120 nM.

For the compound `Cl.NS(=O)(=O)c1cccc(Nc2cc(-c3ccc(F)cc3)n[nH]2)c1` [GW824645], in the assay with FLT3, binding was put at a Kd of 7.5 nM.

The record behind these values is article PMC5540273 (PLoS ONE, 2017).
